The list is not random: actives were taken first. Their share in the collection is about 7.5%.
Rab9 prom act = Rab9 promoter activation | Potency, µM (highest dose often 9.22 µM), without a hit: at the highest dose activation, negative = inhibition, actives largely listed as activators | Huh7 Rab9 promoter-luciferase reporter, luminescence, 24 h | hit rate 2.8% among 320,000; also: % of control where 0% means no effect; nearly all actives have a fitted effect of over 60% in size
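Luciferase signal after 10 min detection reagent at ambient indicates Rab9 promoter upregulation; stably transfected Huh7 cells were treated 24 h with compound in DMSO at 37 °C, 5% CO2.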
NPC1 prom act = activates the NPC1 promoter; Huh7 NPC1 promoter luciferase reporter, 24 h; Potency, µM (doses to about 9.22 µM), inactives show at the top dose activation, most hits filed as activators; hit rate 2.4% among 320,000; also: % of control where 0% means no effect; nearly all actives have a fitted effect of over 60% in size
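Huh7 cells stably carrying NPC1 promoter–luciferase, plated in Opti-MEM with 10% FBS for 2 h, were exposed to compound in DMSO for 24 h at 37 °C; luciferase reagent was added for 10 min and luminescence read.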
FLuc modulator = inhibits or activates purified firefly luciferase, miR-21 counter-screen; P08659; purified FLuc, Km substrates, luminescence inhibition; Potency, µM (highest dose often 57.5 µM), inactives show at the highest dose activity change, negative = inhibition, most hits filed as inhibitors; hit rate 6.9% among 360,000;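 also: plate controls were vehicle for no effect and reference inhibitor for full effect; nearly all actives have a fitted effect of over 55% in size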
Target sequence (P08659 whole entry, looked up): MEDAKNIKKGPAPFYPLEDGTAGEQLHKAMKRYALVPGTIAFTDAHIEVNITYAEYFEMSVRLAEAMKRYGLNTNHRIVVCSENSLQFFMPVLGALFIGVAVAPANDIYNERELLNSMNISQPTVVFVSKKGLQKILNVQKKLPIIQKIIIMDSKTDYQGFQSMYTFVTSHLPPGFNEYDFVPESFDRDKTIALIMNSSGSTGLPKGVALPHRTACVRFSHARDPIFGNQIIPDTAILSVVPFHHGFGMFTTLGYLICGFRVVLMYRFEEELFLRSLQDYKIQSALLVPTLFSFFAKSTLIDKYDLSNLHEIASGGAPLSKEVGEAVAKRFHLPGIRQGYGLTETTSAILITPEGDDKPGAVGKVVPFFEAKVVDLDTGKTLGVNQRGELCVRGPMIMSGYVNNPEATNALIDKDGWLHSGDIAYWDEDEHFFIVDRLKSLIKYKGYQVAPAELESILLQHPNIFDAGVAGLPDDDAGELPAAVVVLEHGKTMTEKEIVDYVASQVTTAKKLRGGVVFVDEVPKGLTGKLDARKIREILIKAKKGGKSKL
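Purified P. pyralis luciferase (10nM final) with 10uM D-luciferin and 10uM ATP (Km levels) in 50mM Tris acetate pH 7.5, 10mM Mg acetate, 0.01% Tween-20, 0.05% BSA; qHTS 6-point titration, ~60 µM downward; luminescence read.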
ELG1 genotoxic = induces genotoxicity in HEK293T cells with luciferase-tagged ELG1; HEK293T ELG1-luciferase reporter, luminescence, 16 h; Potency, µM (titrated, usually from 46 µM), without a hit: top-dose activity change, positive = activation, usual class: activators; hit rate 1.3% among 330,000; AID 504466; also: % of control where 0% means no effect; nearly all actives have a fitted effect of over 60% in size
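Cells (2,000/well) expressing the ELG1-luciferase fusion are dosed by pin tool and kept 16 hr at 37 °C, 5% CO2. Signal comes from ONE-Glo luciferase reagent after 30 min at room temperature.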
KinaseGlo FLuc = Kinase-Glo luciferase inhibition (counter-screen) | Kinase-Glo luciferase, ATP luminescence, 8 min | Potency, µM (top dose mostly 38.3 µM), for inactives: at the highest dose activity change, negative = inhibition, most hits filed as inhibitors | hit rate 0.28% among 200,000; also: % is scaled to controls: 0 for no effect and ±100 for the full control effect; nearly all actives have a fitted effect of over 60% in size
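Inhibition of Kinase-Glo luciferase light generation was assessed at 10 uM ATP in pH 7.2 imidazole buffer, with luminescence measured after eight minutes at ambient temperature.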
SMN2 splice enh = SMN2 splice variant enhancement; HEK293 SMN2-luciferase splicing reporter, luminescence, 30-36 h; AID 1458; Potency, µM (titrated, usually from 46.1 µM), inactives show top-dose activity change, positive = activation, usual class: activators; hit rate 2.8% among 210,000; also: % of control where 0% means no effect; nearly all actives have a fitted effect of over 55% in size
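HEK293 cells carry an SMN2 minigene-luciferase reporter in which exon 7 inclusion puts luciferase in frame. Cells were seeded at 2000 cells/well, attached for 10-12 hours, then exposed to compounds for 30-36 hours at 37C before ONE-Glo luminescence.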
Starred values were filed as active, the others as inactive; [ ] = dose if it differs, or a comment. Calls follow the shape of the dose curve; as a rule, active = well fitted curve in the direction sought with a large enough effect; inconclusive = small, poorly fitted or top-dose-only effect, or another doubt; inactive = no such curve, though single readings can be large; an effect the other way counts as inactive or inconclusive. Potency is read from the fitted curve at half-maximal effect.

Cc1ccc(N2CC(NC(=O)CCc3ccccc3)CC2=O)cc1C (configuration not stated) was read as FLuc modulator 4.6%.
Screening Cc1ccc(-n2c(=O)c3c(C)c(C(=O)N(C)C)sc3n(CC(=O)N(C)c3ccccc3)c2=O)cc1C returned FLuc modulator -3.3%.
Screening C=CCn1c(COc2cc(C)ccc2C(C)C)nnc1SCC(=O)c1c(N)n(C)c(=O)n(C)c1=O returned Rab9 prom act -3.5%, NPC1 prom act 1.1%, FLuc modulator 4.78µM*, ELG1 genotoxic -4.2%, KinaseGlo FLuc 0.8% and SMN2 splice enh -29.2%.
Screening C=CCOc1ccc(/C(O)=C2/C(=O)C(=O)N(CCCn3ccnc3)C2c2cccs2)cc1 (configuration not stated) returned Rab9 prom act inconclusive, NPC1 prom act 24.7%, FLuc modulator 15.1µM*, ELG1 genotoxic 4.4%, KinaseGlo FLuc 0.2% and SMN2 splice enh 2.6%.
`Cc1cc(C)c2c(=O)cc(CSc3nnc(-c4ccccc4)n3C)[nH]c2c1` gave FLuc modulator -0.6%.
Screening COc1ccc(OC)c(NC(=O)Cn2c(C)nc3ccccc3c2=O)c1 returned Rab9 prom act 19.0%, NPC1 prom act 3.16µM*, FLuc modulator 9.53µM*, ELG1 genotoxic inconclusive and KinaseGlo FLuc 0.2%.
CN(C(=O)Cn1nc(Cc2cccnc2)c2ccccc2c1=O)c1cccc(C(F)(F)F)c1 was read as FLuc modulator -1.2% and SMN2 splice enh -14.3%.
Cn1c(/N=C/c2ccccc2[N+](=O)[O-])nc2ccccc21 was read as Rab9 prom act 3.6%, NPC1 prom act -0.9%, FLuc modulator 1.69µM* and ELG1 genotoxic -3.2%.
For COc1cc(/C=C2\SC(=S)N(NC(=O)c3ccncc3)C2=O)ccc1O the results were Rab9 prom act -14.3%, NPC1 prom act -1.8%, FLuc modulator 16.9µM* and ELG1 genotoxic 0.0%.
For COC(=O)CSc1nc2cc3c(cc2cc1C#N)OCO3 the results were Rab9 prom act 0.794µM*, NPC1 prom act 0.891µM*, FLuc modulator -5.6%, ELG1 genotoxic inconclusive, KinaseGlo FLuc 2.0% and SMN2 splice enh 10µM*.
`CC(C)(C(O)c1ccc([N+](=O)[O-])cc1)[N+](=O)[O-]` (configuration not stated) gave KinaseGlo FLuc -3.7% and SMN2 splice enh -3.5%.
For CCOc1c2ccoc2nc2c(OC)c(OC)ccc12 the results were Rab9 prom act 21.0%, NPC1 prom act 13.9%, FLuc modulator 21.3µM* and ELG1 genotoxic inconclusive.
Screening Cc1nc(-c2ccc(Cl)cc2)sc1CCNC(=O)c1ccc(C(F)(F)F)cc1 returned FLuc modulator 2.1%.
Screening CCN(CC)CCCCn1c(-c2ccccc2)nc2c(NC3CCCCC3)nc(C)nc21 returned KinaseGlo FLuc -2.0% and SMN2 splice enh -17.6%.
`CCCn1c(=O)n(C)c(=O)c2c(SCC(=O)Nc3cc(C)on3)nc(C(C)(C)C)nc21` gave Rab9 prom act -4.4%, NPC1 prom act -10.9%, FLuc modulator -0.4% and ELG1 genotoxic -5.3%.
`CCOc1ccccc1-n1nnnc1SCc1nc2ccccc2s1` gave Rab9 prom act 17.2%, NPC1 prom act 14.4%, FLuc modulator 13.5µM*, ELG1 genotoxic -4.3%, KinaseGlo FLuc -2.4% and SMN2 splice enh -27.9%.
O=C1C(Cl)=C(NC2CCCCC2)C(=O)N1c1ccc(Cl)cc1 was read as Rab9 prom act 17.8%, NPC1 prom act 13.9%, FLuc modulator 4.78µM*, ELG1 genotoxic inconclusive, KinaseGlo FLuc -0.7% and SMN2 splice enh inconclusive.
For CCSc1nnc(NC(=O)c2ccccc2C)s1 the results were Rab9 prom act 2.51µM*, NPC1 prom act inconclusive, FLuc modulator 23.9µM*, ELG1 genotoxic inconclusive, KinaseGlo FLuc -7.3% and SMN2 splice enh 10µM*.
Screening CCn1ncc(/C=N\NC(=O)c2csc3ccccc23)c1C returned Rab9 prom act -7.7%, NPC1 prom act -9.9%, FLuc modulator 10.7µM*, ELG1 genotoxic inconclusive, KinaseGlo FLuc 8.4% and SMN2 splice enh 23.2%.
For COc1ccc(C(=O)Nc2ccc3c(c2)N(C)C(=O)c2ccccc2S3)cc1OC the results were FLuc modulator 5.6%.
O=C(Nc1ccc(N2CCOCC2)c(Cl)c1)c1ccc(Br)o1 was read as Rab9 prom act 3.16µM*, NPC1 prom act 1.41µM*, FLuc modulator 8.49µM*, ELG1 genotoxic inconclusive, KinaseGlo FLuc -23.1% and SMN2 splice enh 4.47µM*.
Screening CCSC1=N/C(=C\c2ccc(C(=O)O)cc2)C(=O)S1 returned Rab9 prom act 1.8%, NPC1 prom act -1.9%, FLuc modulator 9.53µM*, ELG1 genotoxic -2.8%, KinaseGlo FLuc -2.6% and SMN2 splice enh -2.8%.
CCOC(=O)Nc1ccc(Oc2ccccc2)cc1 was read as Rab9 prom act inconclusive, NPC1 prom act inconclusive, FLuc modulator 13.5µM*, ELG1 genotoxic 18.4µM*, KinaseGlo FLuc -1.6% and SMN2 splice enh 7.5%.
For Cc1cccc2nc(-c3cccc(NC(=O)c4ccc(Cl)cc4)c3)cn12 the results were Rab9 prom act -0.6%, NPC1 prom act -2.5%, FLuc modulator 6.01µM*, ELG1 genotoxic -6.7%, KinaseGlo FLuc -3.7% and SMN2 splice enh -12.3%.
`c1ccc(OCCOc2ncnc3sccc23)cc1` gave Rab9 prom act 2.82µM*, NPC1 prom act 25.5%, FLuc modulator inconclusive, ELG1 genotoxic 16.4µM*, KinaseGlo FLuc -6.5% and SMN2 splice enh inconclusive.
CC(=O)N1CC2(CC2)CC1c1ccccc1 (configuration not stated) was read as KinaseGlo FLuc -2.0% and SMN2 splice enh -12.6%.
For CCCN(C(=O)c1cc2c(s1)-c1ccccc1SC2)c1ccccc1F the results were FLuc modulator 2.7% and SMN2 splice enh -25.1%.
For CCSc1nnc(NC(=O)c2cccnc2)s1 the results were Rab9 prom act 28.7%, NPC1 prom act inconclusive, FLuc modulator inconclusive, ELG1 genotoxic inconclusive, KinaseGlo FLuc -1.7% and SMN2 splice enh inconclusive.
`O=C(NCCc1ccc(F)cc1)C(=O)NCC(c1cccs1)S(=O)(=O)c1ccc(Cl)cc1` (configuration not stated) gave FLuc modulator -4.1%.
`COCCNC(=O)c1ccc2c3n(nc2c1)-c1ccc(C)cc1CO3` gave Rab9 prom act 1.12µM*, NPC1 prom act 0.708µM*, FLuc modulator 6.75µM* and ELG1 genotoxic inconclusive.
Screening CC1CCN(S(=O)(=O)c2ccc3[nH]ccc3c2)CC1 returned FLuc modulator -10.6%.
CCc1ccccc1NC(=O)Nc1cc(C(=O)NCc2ccc(C)cc2)ccc1N1CCCC1 was read as FLuc modulator 1.7%.
